# Measurements as given in ChEMBL document CHEMBL5606460, “ASAP - DENV-2 NS2B-NS3 protease fluorescence single point” (2024).
# In all, about 2,000 compounds went through this assay and about 110 (5.5%) showed an effect of 50% or more. The list comes from a sample in which strong results are over-represented; it also holds similar structures and randomly drawn compounds.
# Target: Genome polyprotein (dengue virus type 2) (UniProt P29990)
# [1] = Thailand/16681/1984, Concentration 25.0 uM, Number of replicates 1.0
smiles,measurement,setting,value
CN(CCO[Si](C)(C)C(C)(C)C)C(=O)C1CCN(c2ccc(C=O)cc2)CC1,inhibition,[1],11.8%
Cc1cc(CO)c2cccc(Cc3cccc(NC(=O)C(=O)c4ccco4)c3)c2n1,inhibition,"Thailand/16681/1984, Concentration 49.95 uM, Number of replicates 2.0, Standard deviation 2.5499602835301056 %",-0.234%
same,inhibition,"Thailand/16681/1984, Concentration 99.9 uM, Number of replicates 2.0, Standard deviation 0.7837509937910023 %",-0.946%
Cc1cc(C(=O)N2CCN(C(=O)c3cc(C(C)(F)F)n[nH]3)CC2)cc2nn[nH]c12,inhibition,"Thailand/16681/1984, Concentration 49.5 uM, Number of replicates 2.0, Standard deviation 0.5040908488530289 %",1.22%
same,inhibition,"Thailand/16681/1984, Concentration 99.01 uM, Number of replicates 2.0, Standard deviation 0.07028947937337628 %",1.9%
same,inhibition,"Thailand/16681/1984, Concentration 198.0 uM, Number of replicates 2.0, Standard deviation 0.7181064342983147 %",2.65%
O=Cc1ccc(N2CCC(C(=O)N[C@@H](CCO)c3ccccc3F)CC2)cc1,inhibition,[1],11.4%
CNC(=O)[C@H]1CN(S(=O)(=O)c2ccc(Oc3ccccc3Cl)cc2)CCO1,inhibition,"Thailand/16681/1984, Concentration 49.5 uM, Number of replicates 2.0, Standard deviation 0.2669928674711758 %",-4.8%
same,inhibition,"Thailand/16681/1984, Concentration 99.01 uM, Number of replicates 2.0, Standard deviation 0.624095865646037 %",-4.22%
same,inhibition,"Thailand/16681/1984, Concentration 198.0 uM, Number of replicates 2.0, Standard deviation 0.6183745152543801 %",-5.47%
Nc1ccc(Cl)c2cccnc12,inhibition,"Thailand/16681/1984, Concentration 49.95 uM, Number of replicates 2.0, Standard deviation 3.8383177085719704 %",-6.59%
same,inhibition,"Thailand/16681/1984, Concentration 99.9 uM, Number of replicates 2.0, Standard deviation 5.003138959022175 %",-3.71%
Nc1cccc2c(Cl)ccnc12,inhibition,"Thailand/16681/1984, Concentration 49.95 uM, Number of replicates 2.0, Standard deviation 9.3539447807875 %",25.3%
same,inhibition,"Thailand/16681/1984, Concentration 99.9 uM, Number of replicates 2.0, Standard deviation 4.02175613474424 %",68.2%
Nc1ccnc2c(Cl)cccc12,inhibition,"Thailand/16681/1984, Concentration 49.95 uM, Number of replicates 2.0, Standard deviation 2.736837302484984 %",-9.22%
same,inhibition,"Thailand/16681/1984, Concentration 99.9 uM, Number of replicates 2.0, Standard deviation 4.13445849353631 %",-8.19%
CNC(=O)c1cc(Cl)ccc1NS(=O)(=O)c1ccc(C(=O)N(C)C)cc1,inhibition,"Thailand/16681/1984, Concentration 49.5 uM, Number of replicates 2.0, Standard deviation 0.43931539952348436 %",-0.006%
same,inhibition,"Thailand/16681/1984, Concentration 99.01 uM, Number of replicates 2.0, Standard deviation 1.0448066347124485 %",1.16%
same,inhibition,"Thailand/16681/1984, Concentration 198.0 uM, Number of replicates 2.0, Standard deviation 2.436767925477247 %",5.4%
O=Cc1ccc(N2CCC(C(=O)N3CCN(c4ccc(F)cc4F)CC3)CC2)cc1,inhibition,[1],11.4%
CC[C@H]1CCN(C(=O)c2cc(Cl)ccc2NS(=O)(=O)c2ccc(Oc3ccccc3Cl)cc2)C1,inhibition,"Thailand/16681/1984, Concentration 49.5 uM, Number of replicates 2.0, Standard deviation 0.47789805764320614 %",46.7%
same,inhibition,"Thailand/16681/1984, Concentration 99.01 uM, Number of replicates 2.0, Standard deviation 0.11836183761011393 %",61.8%
same,inhibition,"Thailand/16681/1984, Concentration 198.0 uM, Number of replicates 2.0, Standard deviation 0.034704726588234404 %",73.4%
O=C(c1cc(Cl)ccc1NS(=O)(=O)c1ccc(Oc2ccccc2Cl)cc1)N1CC[C@H](CO)C1,inhibition,"Thailand/16681/1984, Concentration 49.5 uM, Number of replicates 2.0, Standard deviation 1.1631525408138252 %",2.87%
same,inhibition,"Thailand/16681/1984, Concentration 99.01 uM, Number of replicates 2.0, Standard deviation 1.2459174873464263 %",43.6%
same,inhibition,"Thailand/16681/1984, Concentration 198.0 uM, Number of replicates 2.0, Standard deviation 0.07742612093802895 %",97.8%
CNC(=O)C[C@H]1CCCN1S(=O)(=O)c1ccc(Oc2ccccc2Cl)cc1,inhibition,"Thailand/16681/1984, Concentration 49.5 uM, Number of replicates 2.0, Standard deviation 0.32757728686835763 %",-0.145%
same,inhibition,"Thailand/16681/1984, Concentration 99.01 uM, Number of replicates 2.0, Standard deviation 1.5700018436077314 %",1.46%
same,inhibition,"Thailand/16681/1984, Concentration 198.0 uM, Number of replicates 2.0, Standard deviation 0.26515981673573996 %",3.55%
CNC(=O)[C@H]1CCCN(S(=O)(=O)c2ccc(Oc3ccccc3Cl)cc2)C1,inhibition,"Thailand/16681/1984, Concentration 49.5 uM, Number of replicates 2.0, Standard deviation 1.3425926640552597 %",-1.55%
same,inhibition,"Thailand/16681/1984, Concentration 99.01 uM, Number of replicates 2.0, Standard deviation 1.1232771440198652 %",0.94%
same,inhibition,"Thailand/16681/1984, Concentration 198.0 uM, Number of replicates 2.0, Standard deviation 1.8999403128335026 %",2.72%
O=C(c1cc(Cl)ccc1NS(=O)(=O)c1ccc(Oc2ccccc2Cl)cc1)N1CCC[C@@H]1CO,inhibition,"Thailand/16681/1984, Concentration 49.5 uM, Number of replicates 2.0, Standard deviation 0.383564644131335 %",17.2%
same,inhibition,"Thailand/16681/1984, Concentration 99.01 uM, Number of replicates 2.0, Standard deviation 0.18466388793957156 %",85.5%
same,inhibition,"Thailand/16681/1984, Concentration 198.0 uM, Number of replicates 2.0, Standard deviation 0.022248141217142654 %",93.6%
CNC(=O)C[C@H]1CCCCN1S(=O)(=O)c1ccc(Oc2ccccc2Cl)cc1,inhibition,"Thailand/16681/1984, Concentration 49.5 uM, Number of replicates 2.0, Standard deviation 0.6403061336392061 %",-1.92%
same,inhibition,"Thailand/16681/1984, Concentration 99.01 uM, Number of replicates 2.0, Standard deviation 0.5926288072768489 %",-0.478%
same,inhibition,"Thailand/16681/1984, Concentration 198.0 uM, Number of replicates 2.0, Standard deviation 0.4290957159902598 %",1.47%
CNC(=O)[C@H]1CCN(S(=O)(=O)c2ccc(Oc3ccccc3Cl)cc2)C1,inhibition,"Thailand/16681/1984, Concentration 49.5 uM, Number of replicates 2.0, Standard deviation 0.2326651022960228 %",-2.7%
same,inhibition,"Thailand/16681/1984, Concentration 99.01 uM, Number of replicates 2.0, Standard deviation 1.0727392899756494 %",-1.81%
same,inhibition,"Thailand/16681/1984, Concentration 198.0 uM, Number of replicates 2.0, Standard deviation 0.8124211767562954 %",0.204%
O=Cc1ccc(N2CCC(C(=O)Nc3c(F)cc(F)cc3[N+](=O)[O-])CC2)cc1,inhibition,[1],15.2%
Cc1cc(C(N)=O)c2cccc(Cl)c2n1,inhibition,"Thailand/16681/1984, Concentration 49.95 uM, Number of replicates 2.0, Standard deviation 7.126306314460823 %",-2.36%
same,inhibition,"Thailand/16681/1984, Concentration 99.9 uM, Number of replicates 2.0, Standard deviation 6.288884680839078 %",0.295%
O=Cc1ccc(N2CCC(C(=O)N3CCN(C(=O)OCc4ccccc4)CC3)CC2)cc1,inhibition,[1],11.5%
CC(C)COc1ccc(CNC(=O)C2CCN(c3ccc(C=O)cc3)CC2)cc1,inhibition,[1],2.46%
COC(=O)c1c[nH]c(-c2ccccc2C(=O)Nc2cnn(C)c2)c1,inhibition,"Thailand/16681/1984, Concentration 49.5 uM, Number of replicates 2.0, Standard deviation 4.6959836114984075 %",-3.99%
same,inhibition,"Thailand/16681/1984, Concentration 99.01 uM, Number of replicates 2.0, Standard deviation 3.634509710514387 %",-4.57%
same,inhibition,"Thailand/16681/1984, Concentration 198.0 uM, Number of replicates 2.0, Standard deviation 4.5675250537856 %",-3.67%
